The values that follow come from PubChem BioAssay (NCI).

The test system of this assay is MDA-MB-468 breast. In words: NCI-60 one-dose screen, 48 h (100 = growth as untreated, 0 = no growth, -100 = all killed). To be noted: 10 µM unless noted.

This is part of a sample that, as a whole, favours compounds with a hit. Of some 83,000 tested, about 20% had one in any assay.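 For each line, cells grew in 96-well plates with the test compound present at a single concentration for 48 hours.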 Values without a mark were called inactive. The source made the active and inactive calls. The calls were made as follows: active = growth percent below 10; inactive = the rest.

Turning to `C#Cc1cccc(NC(=O)C2CCCCN2C(=O)CCl)c1` (stereo unspecified), the growth was -60.1% [8.25 µM] (active). As to `COC(=O)c1c2c(c(C)[n+]([O-])c1C)C(=O)C(NCc1ccccc1)=CC2=O`, the growth was -31.8% (active).

For `C=CCn1c(SCC(=O)Nc2ccc(C(=O)/C=C/c3ccc(Cl)cc3)cc2)nnc1-c1ccc(Cl)cc1`, the growth was 89%. In the case of `COc1cc(F)c(/C=C/c2cc(/C=C/c3cc(OC)c(OC)cc3F)on2)cc1OC`, the growth was 77.6%. As for `CN(C)c1ccc(-c2nc(-c3ccccc3)c(-c3ccccc3)[nH]2)cc1`, the growth was 114%. For `CC(C)(C)CC(C)(C)n1nnnc1C(Nc1nccs1)c1cc2cccc3ccc4cccc1c4c32` (stereo unspecified) the value was -33.3% (active).
